In PubChem BioAssay (Tox21):
Values joined by “and” are separate entries in the source; they are usually repeats but may differ in a detail not shown here. Identical values can stand only once. Results filed as inconclusive are left out. A call without a number means that no potency is given here. Where a structure was tested more than once in an assay, its records may differ in their call. Active and inactive are the calls of the source. Calls come from the whole dose curve; as a rule, active = well fitted curve in the direction sought with a large enough effect in the repeat runs; inconclusive = weak or mixed curves; inactive = no such curve, though single readings can be large; an effect the other way counts as inactive or inconclusive.

Key:
[1] = qHTS RealTime-Glo MT Cell Viability Assay in HEK293 cells - 0 hour (AID 1224880); note: nearly all actives have a fitted effect of over 45% in size; note: potency is the fitted concentration of half-maximal effect; for activity change, negative = cytotoxicity: top concentration of the series differs between compounds
Method in brief: (§1)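 Viable HEK293 cells reduce a cell-permeant prosubstrate; the product diffuses out and is consumed by NanoLuc in the medium to give light. Compounds went in after a 5 h incubation and plates were read over the treatment course.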

[2] = A CellTox Green Cytotoxicity Assay to monitor cytotoxicity in HEK293 cells - 32 hour (AID 1224881); note: nearly all actives have a fitted effect of over 40% in size; note: potency is the fitted concentration of half-maximal effect
Method in brief: (§2)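 Fluorescence intensity, read at 0, 8, 16, 24, 32 and 40 h of compound treatment, reflected dye binding to DNA of dead HEK293 cells; compounds (23 nL, DMSO) were added 5 h after plating cells with reagent.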

[3] = A CellTox Green Cytotoxicity Assay to monitor cytotoxicity in HepG2 cells - 0 hour (AID 1224882); note: nearly all actives have a fitted effect of over 35% in size; note: potency is the fitted concentration of half-maximal effect
Method in brief: (§3)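 Using 1536-well format, dye-containing HepG2 suspension was seeded, allowed 5 h at 37 C/5% CO2, dosed by pintool with compounds, positive and negative controls, and imaged for fluorescence across 40 h.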

[4] = A CellTox Green Cytotoxicity Assay to monitor cytotoxicity in HepG2 cells - 32 hour (AID 1224883); note: nearly all actives have a fitted effect of over 50% in size; note: potency is the fitted concentration of half-maximal effect
Method in brief: as §3

[5] = A CellTox Green Cytotoxicity Assay to monitor cytotoxicity in HEK293 cells - 8 hour (AID 1224884); note: nearly all actives have a fitted effect of over 35% in size; note: potency is the fitted concentration of half-maximal effect
Method in brief: as §2

[6] = qHTS RealTime-Glo MT Cell Viability Assay in HepG2 cells - 16 hour (AID 1224885); note: nearly all actives have a fitted effect of over 50% in size; note: potency is the fitted concentration of half-maximal effect
Method in brief: (§4)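 qHTS, HepG2, 600 cells/well, RealTime-Glo (NanoLuc + prosubstrate) added with cells; 5 h preincubation; DMSO compound addition; 37 C; luminescence at 0/8/16/24/32/40 h.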

[7] = qHTS RealTime-Glo MT Cell Viability Assay in HEK293 cells - 24 hour (AID 1224886); note: nearly all actives have a fitted effect of over 50% in size; note: potency is the fitted concentration of half-maximal effect; for activity change, negative = cytotoxicity: top concentration of the series differs between compounds
Method in brief: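 Assay medium contained NanoLuc luciferase plus cell-permeant prosubstrate, added with HEK293 cells at 600 cells/well. After 5 h at 37 C/5% CO2 compounds were added; plates stayed at 37 C for 40 h with serial luminescence reads.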

[8] = A CellTox Green Cytotoxicity Assay to monitor cytotoxicity in HEK293 cells - 16 hour (AID 1224888); note: nearly all actives have a fitted effect of over 35% in size; note: potency is the fitted concentration of half-maximal effect
Method in brief: as §2

[9] = qHTS RealTime-Glo MT Cell Viability Assay in HepG2 cells - 0 hour (AID 1224889); note: nearly all actives have a fitted effect of over 50% in size; note: potency is the fitted concentration of half-maximal effect
Method in brief: as §4

[10] = qHTS RealTime-Glo MT Cell Viability Assay in HEK293 cells - 8 hour (AID 1224887)
Method in brief: as §1

| SMILES | Potency [1] | Potency [2] | Potency [3] | Potency [4] | Potency [5] | Potency [6] | Potency [7] | Potency [8] | Potency [9] | Potency [10] | activity change, negative = cytotoxicity [1] | activity change, negative = cytotoxic [6] | activity change, negative = cytotoxicity [9] |
| --- | --- | --- | --- | --- | --- | --- | --- | --- | --- | --- | --- | --- | --- |
| CCCCCCCCCCCC[N+](C)(C)Cc1ccccc1 | inactive | 38.1 µM (active) and 29.9 µM (active) and 23.9 µM (active) | inactive | 17 µM (active) and 23.8 µM (active) and 10.7 µM (active) | 59.7 µM (active) | 21.5 µM (active) and 23.8 µM (active) and 12 µM (active) | 4.28 µM (active) and 4.23 µM (active) and 3.01 µM (active) | 48 µM (active) and 53.2 µM (active) and 26.8 µM (active) | inactive |  |  |  |  |
| C[C@](N)(Cc1ccc(O)c(O)c1)C(=O)O | inactive | inactive | inactive | inactive | inactive | inactive | inactive | inactive | inactive |  |  |  |  |
| Nc1ccc(S(N)(=O)=O)cc1 | inactive | inactive | inactive | inactive | inactive | inactive | inactive | inactive | inactive |  |  |  |  |
| CCc1nc(N)nc(N)c1-c1ccc(Cl)cc1 | inactive | inactive | inactive | inactive | inactive | inactive | inactive | inactive | inactive |  |  |  |  |
| O=C1OC2(c3ccccc31)c1cc(Br)c(O)c(Br)c1Oc1c2cc(Br)c(O)c1Br | 9.92 µM (active) and 17.9 µM (active) and 23.9 µM (active) | 4.97 µM (active) and 7.11 µM (active) and 21.3 µM (active) | 9.92 µM (active) and 11.3 µM (active) and 23.9 µM (active) | 5.58 µM (active) and 14.2 µM (active) and 23.9 µM (active) | 5.58 µM (active) and 12.7 µM (active) and 19 µM (active) | inactive | inactive | 4.43 µM (active) and 7.11 µM (active) and 19 µM (active) | 9.92 µM (active) and 20 µM (active) | inactive |  |  |  |
| CCCCNC(=O)NS(=O)(=O)c1ccc(C)cc1 | inactive | inactive | inactive | inactive | inactive | inactive | inactive | inactive | inactive |  |  |  |  |
| CN1CCc2cccc3c2[C@H]1Cc1ccc(O)c(O)c1-3 | inactive | 55.5 µM (active) and inactive | inactive | inactive | inactive | 49.5 µM (active) and 18.3 µM (active) and 23.9 µM (active) | 14 µM (active) and 8.17 µM (active) and 23.9 µM (active) | inactive | inactive |  |  |  |  |
| CN(C)CCOC(C)(c1ccccc1)c1ccccn1 (stereo not drawn) | inactive | inactive | inactive | inactive | inactive | inactive | inactive | inactive | inactive |  |  |  |  |
| Cc1cc(=O)oc2cc(O)ccc12 | inactive | inactive | inactive | inactive | inactive | inactive | inactive | inactive | inactive | inactive |  |  |  |
| CCCCC(CC)C(=O)O (stereo not drawn) | inactive | inactive | inactive | inactive | inactive | inactive | inactive | inactive | inactive |  |  |  |  |
| C=C1CC[C@H](O)C/C1=C\C=C1/CCC[C@]2(C)[C@@H]([C@H](C)CCCC(C)C)CC[C@@H]12 | inactive | inactive | inactive | inactive | inactive | inactive | 43.2 µM (active) | inactive |  |  |  |  |  |
| CCN(Cc1c(F)cccc1Cl)c1c([N+](=O)[O-])cc(C(F)(F)F)cc1[N+](=O)[O-] | inactive | inactive | inactive | inactive | inactive | inactive | 43.6 µM (active) | inactive | inactive |  |  |  |  |
| NC(CO)(CO)CO | inactive | inactive | inactive | inactive | inactive | inactive | inactive | inactive | inactive |  |  |  |  |
| Nc1ccc2c(c1)CN1C(=O)c3ccccc3C1=N2 |  | 10.4 µM (active) | 10.4 µM (active) | 10.4 µM (active) | 10.4 µM (active) |  | 9.28 µM (active) | 10.4 µM (active) |  |  | 5.64% [at 15.8 µM] (inactive) | -5.66% [at 15.8 µM] (inactive) | 4.86% [at 15.8 µM] (inactive) |
| Cc1ncc([N+](=O)[O-])n1C | inactive | inactive | inactive | inactive | 48.3 µM (active) and inactive | inactive | inactive | inactive | inactive | inactive |  |  |  |
| CC(=O)C(=O)O | inactive | inactive | inactive | inactive | inactive | inactive | inactive | inactive | inactive |  |  |  |  |
| Cn1c(=O)c2c(ncn2C)n(C)c1=O | inactive | inactive | inactive | inactive | inactive | inactive | inactive | inactive | inactive |  |  |  |  |
| O=C1c2c(O)cccc2Cc2cccc(O)c21 | inactive | inactive | inactive | inactive | inactive | inactive | inactive | inactive | inactive | inactive |  |  |  |
| NS(=O)(=O)O | inactive | inactive | inactive | inactive | inactive | inactive | inactive | inactive | inactive |  |  |  |  |

| SMILES | Potency [1] | Potency [2] | Potency [3] | Potency [4] | Potency [5] | Potency [6] | Potency [7] | Potency [8] | Potency [9] | Potency [10] | activity change, negative = cytotoxicity [1] | activity change, negative = cytotoxic [6] | activity change, negative = cytotoxicity [9] |
| --- | --- | --- | --- | --- | --- | --- | --- | --- | --- | --- | --- | --- | --- |
| C=C(C)C(=O)OCC(C)O (stereo not drawn) | inactive | inactive | inactive | inactive | inactive | inactive | inactive | inactive | inactive |  |  |  |  |
| Nc1c2c(nc3ccccc13)CCCC2 | inactive | inactive | inactive | inactive | inactive | inactive | inactive | inactive | inactive |  |  |  |  |
| CC1(C)S[C@@H]2[C@H](NC(=O)[C@H](N)c3ccccc3)C(=O)N2[C@H]1C(=O)O |  | inactive | inactive | inactive | inactive |  |  | inactive |  |  |  |  |  |
| O=C1NC(=O)C(c2ccccc2)(c2ccccc2)N1 | inactive | inactive and 19 µM (active) | inactive | inactive and 21.3 µM (active) | inactive and 21.3 µM (active) | inactive | inactive |  | inactive |  |  |  |  |
| CC1(C)O[C@@H]2C[C@H]3[C@@H]4CCC5=CC(=O)C=C[C@]5(C)[C@@]4(F)[C@@H](O)C[C@]3(C)[C@]2(C(=O)CO)O1 | inactive | inactive and 9.52 µM (active) | inactive | inactive | inactive and 9.52 µM (active) | inactive | inactive |  | 22 µM (active) and 12.3 µM (active) |  |  |  |  |
| COc1ccc(CN(CCN(C)C)c2ccccn2)cc1 |  | inactive | inactive | inactive | inactive |  |  | inactive |  |  |  |  |  |
| Cc1ccc(S(=O)(=O)O)cc1 | inactive | inactive | inactive | inactive | inactive | inactive | inactive | inactive | inactive |  |  |  |  |
| NC(=O)n1c(O)c(C(=O)c2cccs2)c2cc(Cl)ccc21 |  | inactive | inactive | inactive | inactive | inactive | inactive | inactive |  |  |  |  |  |
| CN[C@H]1CC[C@@H](c2ccc(Cl)c(Cl)c2)c2ccccc21 |  |  | inactive | 19 µM (active) |  | 23.9 µM (active) | 21.3 µM (active) |  | inactive |  |  |  |  |
| CCCc1cc(=O)[nH]c(=S)[nH]1 | inactive | inactive | inactive | inactive | inactive | inactive | inactive | inactive | inactive |  |  |  |  |
| COc1ccc(OC(F)(F)F)cc1CN[C@H]1CCCN[C@H]1c1ccccc1 |  |  | inactive | 49 µM (active) |  | 54.9 µM (active) | 43.6 µM (active) |  |  |  |  |  |  |
| O=C1O[C@H]([C@@H](O)CO)C(O)=C1O | inactive | inactive | inactive | inactive | inactive | inactive | inactive | inactive | inactive |  |  |  |  |
| CS(=O)(=O)OCCCCOS(C)(=O)=O | inactive | inactive | inactive | inactive | inactive | inactive | inactive | inactive | inactive |  |  |  |  |
| O=C(Nc1ncc([N+](=O)[O-])s1)c1cccs1 | inactive | inactive | inactive | inactive | inactive | inactive | inactive | inactive | inactive |  |  |  |  |
| Nc1ccc(O)c([N+](=O)[O-])c1 |  | inactive | inactive | inactive | inactive | inactive |  | inactive |  | inactive |  |  |  |
| COc1cccc(O)c1O | inactive | inactive | inactive | inactive | inactive | inactive |  | inactive | inactive |  |  |  |  |
| COc1ccc2cc(S(=O)(=O)N[C@H](CC(=O)N[C@H](Cc3ccc(CN4[C@H](C)CCC[C@@H]4C)cc3)C(=O)N(C)C(C)C)c3ccc4c(c3)OCO4)ccc2c1 | inactive | 52 µM (active) | inactive | 52 µM (active) |  | 52 µM (active) | 41.3 µM (active) |  |  |  |  |  |  |
| CC/C(=C(\c1ccccc1)c1ccc(OCCN(C)C)cc1)c1ccccc1 |  | 35 µM (active) [middle of 5 runs] | inactive | 43.6 µM (active) [middle of 5 runs] | 44 µM (active) [middle of 5 runs] | 43.6 µM (active) [middle of 5 runs] | 24.5 µM (active) [middle of 5 runs] | 39.2 µM (active) [middle of 5 runs] | inactive |  |  |  |  |
